From PubChem BioAssay (Tox21)
Results filed as inconclusive are left out. Activity calls are given as the source filed them. Unless noted, calls follow the shape of the dose curve; as a rule, active = well fitted curve in the direction sought with a large enough effect in the repeat runs; inconclusive = weak or mixed curves; inactive = no such curve, though single readings can be large; an effect the other way counts as inactive or inconclusive.

Tests used:
[1] = qHTS assay to identify small molecule antagonists of the thyroid receptor (TR) signaling pathway - cell viability counter screen (AID 743064); also: nearly all actives have a fitted effect of over 50% in size; also: potency is read from the fitted curve at half-maximal effect
In short: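 Fluorescence from CellTiter-Fluor, added after 23.5 h exposure at 37 °C, reported viability of GH3.TRE-Luc cells co-treated with compound and 1 nM T3. Measured in the same wells as the luciferase TR readout.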

[2] = qHTS assay to identify small molecule antagonists of the thyroid receptor (TR) signaling pathway (AID 743065); also: nearly all actives have a fitted effect of over 55% in size; also: potency is read from the fitted curve at half-maximal effect
In short: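 Antagonism measured as loss of luciferase signal in GH3 cells stably carrying a TRE-luciferase reporter, co-treated with compound and T3 (1 nM final) for 23.5 h at 37 C. Viability was read in the same well by CellTiter-Fluor.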

[3] = system: thyroid hormone receptor (rat, GH3 cells); test: qHTS assay to identify small molecule agonists of the thyroid receptor (TR) signaling pathway (AID 743066; calls by dose curve)
[4] = qHTS assay to identify small molecule antagonists of the estrogen receptor alpha (ER-alpha) signaling pathway - cell viability counter screen (AID 743074; calls by dose curve;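 also: HEK293 cells carrying ER-alpha-UAS-bla reporter stimulated with 17beta-estradiol; nearly all actives have a fitted effect of over 45% in size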)
[5] = qHTS assay to identify small molecule antagonists of the estrogen receptor alpha (ER-alpha) signaling pathway using the BG1 cell line - cell viability counter screen (AID 743081);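 also: compound given together with 17beta-estradiol as the ER stimulus; series mostly up to about 70 µM; nearly all actives have a fitted effect of over 45% in size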
Aromatase (Homo sapiens) = Aromatase (Homo sapiens) (UniProt P11511); test: qHTS assay to identify aromatase inhibitors (AID 743083); also: series mostly up to about 70 µM; nearly all actives have a fitted effect of over 55% in size
[6] = qHTS assay to identify aromatase inhibitors - cell viability counter screen (AID 743084);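 also: cells stimulated with testosterone during compound exposure; nearly all actives have a fitted effect of over 55% in size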
[7] = biological target: Aryl hydrocarbon receptor (Homo sapiens) (UniProt P35869); test: qHTS assay to identify small molecule that activate the aryl hydrocarbon receptor (AhR) signaling pathway (AID 743085);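 also: HG2L7.5c1 human HepG2 liver cells with stably integrated DRE-driven firefly reporter; series mostly up to about 70 µM; nearly all actives have a fitted effect of over 15% in size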
In short: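 Cell line HG2L7.5c1 (human hepatoma, 20× DRE-luc). Plated, 5 h 37C, compound/DMSO added, 24 h 37C. CellTiter-Fluor 30 min 37C → fluorescence; then ONE-Glo 30 min RT → luminescence.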

[8] = biological target: Peroxisome proliferator-activated receptor gamma (Homo sapiens) (UniProt P37231); test: qHTS assay to identify small molecule agonists of the peroxisome proliferator-activated receptor gamma (PPARg) signaling pathway (AID 743094; active = well fitted activation curve with a large enough effect in the signal ratio in the repeat runs, not every such curve was filed as active; the % refers to the signal ratio)
In short: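 Following 5 h plating at 37C, PPARg-bla HEK293H cells receive compound or DMSO for 17 h; fluorescence intensity is recorded after LiveBLAzer B/G loading for 1 h at room temperature.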

[9] = biological target: Peroxisome proliferator-activated receptor gamma (Homo sapiens) (UniProt P37231); test: qHTS assay to identify small molecule antagonists of the peroxisome proliferator-activated receptor gamma (PPARg) signaling pathway (AID 743191; calls by dose curve; also: series mostly up to about 63 µM; nearly all actives have a fitted effect of over 30% in size)
In short: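 Beta-lactamase reporter under UAS control in HEK293H PPARg-bla cells; compound treatment 17 h at 37C. Read-out: fluorescence intensity after 1 h room-temperature incubation with LiveBLAzer B/G FRET substrate.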

[10] = qHTS assay for small molecule agonists of the antioxidant response element (ARE) signaling pathway (AID 743202; active = well fitted activation curve with a large enough effect in the signal ratio in the repeat runs, not every such curve was filed as active; the % refers to the signal ratio)
In short: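 Quantitative high-throughput format in HepG2 cells bearing an integrated ARE-beta-lactamase reporter. Compound exposure lasted 16 h at 37 C, and fluorescence was read 2 h after adding LiveBLAzer B/G substrate at room temperature.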

[11] = qHTS assay for small molecule activators of the heat shock response signaling pathway - cell viability counter screen (AID 743209); also: nearly all actives have a fitted effect of over 50% in size
In short: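 Counter screen for cytotoxicity in HeLa HSE-bla reporter cells. Treatment was 5 h at 37 C; viability was detected by luminescent ATP assay (CellTiter-Glo) in the same wells as the beta-lactamase read.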

[12] = qHTS assay for small molecule activators of the heat shock response signaling pathway (AID 743210; active = well fitted activation curve with a large enough effect in the signal ratio in the repeat runs, with a control signal flat, not every such curve was filed as active; the % refers to the signal ratio;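 also: HeLa cells with beta-lactamase reporter driven by heat shock elements; series mostly up to about 63 µM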)
In short: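 HeLa HSE-bla cells, overnight plating; cpd in DMSO 5 h, 37 C; LiveBLAzer B/G FRET substrate 2.5 h RT; fluorescence intensity read.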

[13] = qHTS assay to identify small molecule that activate the aryl hydrocarbon receptor (AhR) signaling pathway - cell viability counter screen (AID 743086);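 also: HepG2 liver cells carrying the AhR DRE luciferase reporter; series mostly up to about 70 µM; nearly all actives have a fitted effect of over 45% in size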
In short: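 Cytotoxicity counter screen: CellTiter-Fluor signal (30 min, 37 C) in 4000 HepG2 cells/well carrying the DRE-luciferase reporter, following 24 h compound exposure at 37 C.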

[14] = qHTS assay to identify small molecule antagonists of the peroxisome proliferator-activated receptor gamma (PPARg) signaling pathway - cell viability counter screen (AID 743194); also: nearly all actives have a fitted effect of over 55% in size
In short: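 Viability was measured as CellTiter-Glo luminescence in GeneBLAzer PPARg UAS-bla HEK293H cells. These cells had been exposed 17 h at 37 C to compounds together with rosiglitazone at 50 nM final, with the beta-lactamase readout taken in the same wells.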

[15] = qHTS assay for small molecule agonists of the antioxidant response element (ARE) signaling pathway - cell viability counter screen (AID 743203; calls by dose curve; also: nearly all actives have a fitted effect of over 55% in size)
In short: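 Compounds in DMSO were pinned onto ARE-bla HepG2 cells plated 5 hrs earlier at 2,000 cells/well. Sixteen hours later at 37C/5% CO2, CellTiter-Glo was added and luminescence measured after 30 min at room temperature.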

[16] = biological target: Estrogen receptor (Homo sapiens) (UniProt P03372); test: qHTS assay to identify small molecule antagonists of the estrogen receptor alpha (ER-alpha) signaling pathway (AID 743069; active = well fitted curve in the direction sought with a large enough effect in the signal ratio in the repeat runs, not every such curve was filed as active; the % refers to the signal ratio; also: potency is read from the fitted curve at half-maximal effect)
In short: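 ER-alpha-UAS-bla GripTite HEK293 line; 2% charcoal-stripped FBS overnight; plated, 4 hr 37C/5% CO2; cpd in DMSO + 17beta-estradiol, 18 hr 37C; LiveBLAzer B/G FRET substrate 2 hr RT; fluorescence intensity.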

[17] = biological target: Estrogen receptor (Homo sapiens) (UniProt P03372); test: qHTS assay to identify small molecule agonists of the estrogen receptor alpha (ER-alpha) signaling pathway (AID 743075; calls by dose curve;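 also: HEK293 GripTite cells with ER-alpha and UAS-driven beta-lactamase reporter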)
[18] = biological target: Estrogen receptor (Homo sapiens) (UniProt P03372); test: qHTS assay to identify small molecule agonists of the estrogen receptor alpha (ER-alpha) signaling pathway using the BG1 cell line (AID 743079); also: nearly all actives have a fitted effect of over 20% in size
[19] = qHTS assay to identify small molecule antagonists of the estrogen receptor alpha (ER-alpha) signaling pathway using the BG1 cell line (AID 743080; calls by dose curve;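 also: BG1 cells stimulated with 17beta-estradiol alongside compound; series mostly up to about 70 µM; nearly all actives have a fitted effect of over 25% in size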)
In short: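 Seeding, 24 h rest, compound transfer from DMSO, 17beta-estradiol addition, 21.5 h incubation, CellTiter-Fluor (30 min, 37 C), then ONE-Glo (30 min, room temperature): this sequence was run on BG1-Luc-4E2 reporter cells.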

Measured: Potency

Chain of Aryl hydrocarbon receptor (Homo sapiens) (P35869 whole entry, looked up): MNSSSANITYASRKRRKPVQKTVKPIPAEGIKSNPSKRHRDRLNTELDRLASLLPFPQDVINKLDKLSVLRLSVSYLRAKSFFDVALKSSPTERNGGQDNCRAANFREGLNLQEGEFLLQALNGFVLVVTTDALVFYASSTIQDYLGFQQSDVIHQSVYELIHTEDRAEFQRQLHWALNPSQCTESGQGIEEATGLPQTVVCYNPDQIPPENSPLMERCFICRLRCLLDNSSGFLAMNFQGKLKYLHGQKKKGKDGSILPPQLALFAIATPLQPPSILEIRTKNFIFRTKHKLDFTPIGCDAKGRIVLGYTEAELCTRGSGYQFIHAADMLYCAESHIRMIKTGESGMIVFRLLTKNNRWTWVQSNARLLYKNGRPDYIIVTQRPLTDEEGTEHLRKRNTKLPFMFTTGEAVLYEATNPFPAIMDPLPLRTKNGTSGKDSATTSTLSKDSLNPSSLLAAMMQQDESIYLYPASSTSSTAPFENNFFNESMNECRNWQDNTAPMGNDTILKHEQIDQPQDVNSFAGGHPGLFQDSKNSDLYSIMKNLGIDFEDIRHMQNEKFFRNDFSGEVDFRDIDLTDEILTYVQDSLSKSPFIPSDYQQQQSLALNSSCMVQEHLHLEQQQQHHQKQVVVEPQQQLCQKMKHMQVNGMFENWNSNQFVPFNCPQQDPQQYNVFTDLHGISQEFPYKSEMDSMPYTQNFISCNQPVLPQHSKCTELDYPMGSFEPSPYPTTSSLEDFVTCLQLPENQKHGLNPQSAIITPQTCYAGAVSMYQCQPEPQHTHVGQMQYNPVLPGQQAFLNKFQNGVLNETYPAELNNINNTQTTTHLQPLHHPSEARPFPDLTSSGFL
Chain of Estrogen receptor (Homo sapiens) (P03372 whole entry, looked up): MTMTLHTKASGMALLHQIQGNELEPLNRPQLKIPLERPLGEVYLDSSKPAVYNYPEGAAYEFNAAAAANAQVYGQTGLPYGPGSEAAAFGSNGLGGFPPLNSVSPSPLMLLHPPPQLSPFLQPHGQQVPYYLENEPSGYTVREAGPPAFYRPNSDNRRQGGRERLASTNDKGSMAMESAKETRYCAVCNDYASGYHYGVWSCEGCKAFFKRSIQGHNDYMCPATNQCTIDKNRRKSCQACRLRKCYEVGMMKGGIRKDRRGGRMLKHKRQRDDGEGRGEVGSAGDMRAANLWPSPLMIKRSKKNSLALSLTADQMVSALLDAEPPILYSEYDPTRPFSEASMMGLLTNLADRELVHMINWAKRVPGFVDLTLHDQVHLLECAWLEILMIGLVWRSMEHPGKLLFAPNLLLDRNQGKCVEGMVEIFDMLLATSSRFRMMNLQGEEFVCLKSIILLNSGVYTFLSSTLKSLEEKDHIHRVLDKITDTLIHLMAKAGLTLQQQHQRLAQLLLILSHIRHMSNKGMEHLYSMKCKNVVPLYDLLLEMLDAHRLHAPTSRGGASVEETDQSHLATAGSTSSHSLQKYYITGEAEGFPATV
Chain of Aromatase (Homo sapiens) (P11511 whole entry, looked up): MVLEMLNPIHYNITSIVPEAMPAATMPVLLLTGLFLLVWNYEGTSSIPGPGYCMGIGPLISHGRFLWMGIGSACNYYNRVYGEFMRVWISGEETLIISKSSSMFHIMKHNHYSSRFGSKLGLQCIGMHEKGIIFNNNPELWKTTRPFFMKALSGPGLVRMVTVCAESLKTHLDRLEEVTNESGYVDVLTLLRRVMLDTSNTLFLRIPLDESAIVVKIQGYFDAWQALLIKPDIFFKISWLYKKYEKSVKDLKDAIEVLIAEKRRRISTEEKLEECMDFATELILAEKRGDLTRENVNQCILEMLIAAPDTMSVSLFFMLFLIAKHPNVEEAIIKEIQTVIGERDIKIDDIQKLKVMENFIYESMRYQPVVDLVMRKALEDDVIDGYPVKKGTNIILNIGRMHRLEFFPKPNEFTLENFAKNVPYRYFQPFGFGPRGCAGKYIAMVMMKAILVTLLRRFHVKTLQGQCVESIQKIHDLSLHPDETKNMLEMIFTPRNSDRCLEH
Chain of Peroxisome proliferator-activated receptor gamma (Homo sapiens) (P37231 whole entry, looked up): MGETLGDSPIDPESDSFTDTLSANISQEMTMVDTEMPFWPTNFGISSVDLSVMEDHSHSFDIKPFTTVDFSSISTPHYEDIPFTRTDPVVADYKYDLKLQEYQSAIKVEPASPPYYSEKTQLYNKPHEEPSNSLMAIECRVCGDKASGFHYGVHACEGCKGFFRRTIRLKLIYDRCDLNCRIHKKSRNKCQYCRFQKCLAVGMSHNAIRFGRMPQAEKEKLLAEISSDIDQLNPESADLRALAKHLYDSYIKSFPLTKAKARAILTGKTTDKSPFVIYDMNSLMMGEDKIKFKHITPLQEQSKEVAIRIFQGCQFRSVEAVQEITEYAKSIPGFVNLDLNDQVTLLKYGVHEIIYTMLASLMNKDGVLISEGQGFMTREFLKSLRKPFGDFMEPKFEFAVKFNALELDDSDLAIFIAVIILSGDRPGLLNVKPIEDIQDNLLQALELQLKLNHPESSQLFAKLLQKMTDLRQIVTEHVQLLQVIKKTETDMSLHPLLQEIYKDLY

CCOC(=O)CC(CC(=O)OCC)(OC(C)=O)C(=O)OCC
not listed: [13] | [14] | [15] | [16] | [17] | [18] | [19]
inactive: all other assays above

CN[C@@H]1[C@@H](O)[C@@H](O[C@@H]2[C@H](O)[C@H](O[C@H]3OC(CN)=CC[C@H]3N)[C@@H](N)C[C@H]2N)OCC1(C)O (stereo partly specified)
not listed: [9] | [16] | [17] | [18] | [19]
inactive: all other assays above

CCCCC(C)C(=O)O (stereo unspecified)
not listed: [9] | [16] | [17] | [18] | [19]
inactive: all other assays above

O=C1NC2NC(=O)NC2N1 (stereo unspecified)
not listed: [8] | [16] | [17] | [18] | [19]
inactive: all other assays above

C=COCCOCCOC=C
not listed: [10] | [16] | [17] | [18] | [19]
inactive: all other assays above

CC(C)COC(=O)COc1ccc(Cl)cc1Cl
not listed: [9] | [13] | [14] | [16] | [17] | [18] | [19]
inactive: all other assays above

CC(C)c1ccccc1O
not listed: [8] | [9] | [16] | [17] | [18] | [19]
inactive: all other assays above

CN(C1CCCCC1)S(=O)(=O)c1ccccc1N
not listed: [10] | [12] | [13] | [16] | [17] | [18] | [19]
inactive: all other assays above

CCCCC(CC)C(=O)OC(C)C (stereo unspecified)
not listed: [9] | [15] | [16] | [17] | [18] | [19]
inactive: all other assays above

O=S(=O)(O)SSS(=O)(=O)O
not listed: [9] | [10] | [12] | [16] | [17] | [18] | [19]
inactive: all other assays above

C[C@H]1O[C@H](O[C@H]2[C@H](O)[C@@H](O)[C@@H](O[C@H]3[C@H](O)[C@@H](O)[C@H](O)O[C@@H]3CO)O[C@@H]2CO)[C@H](O)[C@@H](O)[C@@H]1N[C@H]1C=C(CO)[C@@H](O)[C@H](O)[C@H]1O
not listed: [11] | [12] | [16] | [17] | [18] | [19]
inactive: all other assays above

C[C@@H]1C[C@H]2[C@@H]3C[C@H](F)C4=CC(=O)C=C[C@]4(C)[C@@]3(F)[C@@H](O)C[C@]2(C)[C@@]1(O)C(=O)CO
not listed: [8] | [9] | [16] | [17] | [18] | [19]
inactive: all other assays above

CCOc1ccc(NC(=O)OC(C)C)cc1OCC
not listed: [12] | [13] | [16] | [17] | [18] | [19]
inactive: all other assays above

COc1cc([N+](=O)[O-])ccc1N
active: [16] 6.92 µM [inhibitor]
not listed: [1] | [5] | [6] | [9] | [13] | [14]
inactive: all other assays above

CO/N=C(/C(=O)N[C@@H]1C(=O)N2C(C(=O)O)=C(Cn3nnc(C)n3)CS[C@H]12)c1csc(N)n1
inactive: [1] | [2] | [3] | [5] | [14] | [10] | [15] | [11] | [12]

O=C(CN1CCN(Cc2ccc3c(c2)OCO3)CC1)N1c2ccccc2Sc2ccccc21
active: [1] 29.8 µM | [2] 26.6 µM
inactive: [4] | [5] | Aromatase (Homo sapiens) | [6] | [9] | [14] | [15] | [11]

C=C(C)C(=O)OC
not listed: [4] | [9] | [13] | [16] | [17] | [18] | [19]
inactive: all other assays above

CCN(CCO)c1cccc(C)c1
not listed: [2] | [3] | [16]
inactive: all other assays above

NC(=O)NNC(N)=O
not listed: [1] | [9] | [10] | [14]
inactive: all other assays above
